Source: PubChem BioAssay (Tox21)
Records with an inconclusive call do not appear. Active and inactive are the calls of the source. Unless noted, calls follow the shape of the dose curve; as a rule, active = well fitted curve in the direction sought with a large enough effect in the repeat runs; inconclusive = weak or mixed curves; inactive = flat fitted curve, though single readings scatter.

Legend:
[1] = qHTS assay to test for compound auto fluorescence at 535 nm (green) in HEK293 cells (AID 720680)
[2] = qHTS assay to test for compound auto fluorescence at 460 nm (blue) in HEK293 cell free culture (AID 720681)
Outline: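 Blue fluorescence (Ex 405/Em 460 nm, triamterene-equivalent) was read immediately after pin transfer of compound or DMSO into medium (DMEM, 10% FBS) without cells.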

[3] = qHTS assay to test for compound auto fluorescence at 535 nm (green) in HEK293 cell free culture (AID 720682)
Outline: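 Fluorescein serves as the green reference fluorophore; each compound's intrinsic emission at 535 nm (excitation 485 nm) is reported as an equivalent amount of that dye, measured in serum-containing DMEM without cells.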

[4] = qHTS assay to test for compound auto fluorescence at 590 nm (red) in HepG2 cell free culture (AID 720684)
Outline: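 Plate contents were MEM with 10% FBS plus test compound or DMSO, no cells. Fluorescence was recorded with 540 nm excitation and 590 nm emission.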

[5] = qHTS assay to test for compound auto fluorescence at 460 nm (blue) in HepG2 cell free culture (AID 720685)
Outline: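 Compound (23 nL) or DMSO pinned into cell-free MEM with 10% FBS; blue fluorescence read at 405/460 nm excitation/emission, expressed as auto-fluorescence equivalency to triamterene.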

[6] = qHTS assay to test for compound auto fluorescence at 535 nm (green) in HepG2 cell free culture (AID 720686)
[7] = qHTS assay to test for compound auto fluorescence at 460 nm (blue) in HepG2 cells (AID 720687)
Outline: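 Blue-channel autofluorescence (Ex/Em 405/460 nm, triamterene-equivalent) was measured after 1 hr compound exposure at 37 C, 5% CO2. Cells were HepG2, plated overnight at 37 C in MEM plus 10% FBS.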

[8] = target: Glucocorticoid receptor (Homo sapiens) (UniProt P04150); assay: qHTS assay to identify small molecule agonists of the glucocorticoid receptor (GR) signaling pathway (AID 720691; active = well fitted activation curve with a large enough effect in the signal ratio in the repeat runs, not every such curve was filed as active; the % refers to the signal ratio)
Chain of Glucocorticoid receptor (Homo sapiens) (P04150 whole entry, looked up): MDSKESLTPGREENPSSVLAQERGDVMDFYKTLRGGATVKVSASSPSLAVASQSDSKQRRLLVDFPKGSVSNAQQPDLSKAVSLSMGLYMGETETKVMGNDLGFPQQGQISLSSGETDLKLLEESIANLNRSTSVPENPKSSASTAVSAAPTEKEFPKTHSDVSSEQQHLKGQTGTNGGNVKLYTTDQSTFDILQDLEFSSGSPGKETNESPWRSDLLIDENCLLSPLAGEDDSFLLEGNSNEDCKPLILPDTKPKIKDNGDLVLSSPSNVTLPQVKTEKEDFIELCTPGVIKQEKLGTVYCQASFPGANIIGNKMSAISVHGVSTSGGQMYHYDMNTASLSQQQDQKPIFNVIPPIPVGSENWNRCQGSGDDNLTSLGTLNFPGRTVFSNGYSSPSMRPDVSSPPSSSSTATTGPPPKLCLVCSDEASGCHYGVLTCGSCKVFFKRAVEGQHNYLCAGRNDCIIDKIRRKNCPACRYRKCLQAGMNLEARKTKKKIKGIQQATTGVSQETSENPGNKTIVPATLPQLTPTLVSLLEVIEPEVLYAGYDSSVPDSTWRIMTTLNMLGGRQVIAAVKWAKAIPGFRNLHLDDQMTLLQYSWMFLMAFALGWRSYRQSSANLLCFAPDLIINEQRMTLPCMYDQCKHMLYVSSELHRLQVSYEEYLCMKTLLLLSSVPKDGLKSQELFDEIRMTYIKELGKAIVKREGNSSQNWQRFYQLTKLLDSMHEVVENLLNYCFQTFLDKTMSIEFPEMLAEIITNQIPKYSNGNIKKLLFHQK
Outline: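 Reporter read-out: fluorescence intensity following 2 h room-temperature LiveBLAzer B/G FRET substrate loading. Prior step: GR-bla HeLa cells held 4 h, then treated 18 h at 37 C.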

[9] = target: Glucocorticoid receptor (Homo sapiens) (UniProt P04150); assay: qHTS assay to identify small molecule antagonists of the glucocorticoid receptor (GR) signaling pathway (AID 720692; active = well fitted inhibition curve with a large enough effect in the signal ratio in the repeat runs, not every such curve was filed as active; the % refers to the signal ratio)
Outline: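 Dexamethasone (5 nM final) stimulated a stably integrated GRE-beta-lactamase reporter in HeLa cells during 18 h co-incubation with compounds; signal was quantified as fluorescence intensity of B/G FRET substrate after 2 h.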

[10] = qHTS assay to test for compound auto fluorescence at 590 nm (red) in HEK293 cell free culture (AID 720683)
Outline: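 Red-channel autofluorescence of compounds in culture medium (DMEM, 10% FBS), no cells, measured at 540/590 nm. Rose Bengal sodium is the reference fluorophore for equivalence.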

Measured: Potency

CCOP(=S)(OCC)Oc1ccc(Cl)cc1Cl
not listed: [10]
inactive: all other assays above

CON(C)C(=O)Nc1ccc(Br)cc1
not listed: [4] | [9] | [10]
inactive: all other assays above

Nc1c(Cl)c(F)nc(OCC(=O)O)c1Cl
not listed: [2] | [6]
inactive: all other assays above
